Laboratory results taken from PubChem BioAssay (NCATS).
Several values for one entry are separate records, joined by “and”; a condition that tells them apart may be missing. Equal values may be shown once. Inconclusive results are not listed. Activity calls are given as the source filed them. The call rests on the fitted dose curve; in most records, active means well fitted curve in the direction sought with a large enough effect; inconclusive means small, poorly fitted or top-dose-only effect, or another doubt; inactive means no such curve, though single readings can be large; an effect the other way counts as inactive or inconclusive. Numbered stars: 1 amine (or outer) side, 2 acyl side, 3 side chain; on linkers, the order of the positions; unused ones are H or OH. Bridge positions count the residues as written; N and C are the ends. Square brackets hold non-standard residues; d marks the D form. Peptide text beside a SMILES is read from it. I, II: the chains in the order shown. Actinocin(9to1) = Cc1c2oc3c(C)ccc(C(=O)[*:1])c3nc-2c(C(=O)[*:2])c(N)c1=O; NMeV = CN[CH](C(=O)O)C(C)C; Sar = CNCC(=O)O

Experiments:
[1] = Viability qHTS for spleen associated tyrosine kinase inhibitor (SYKi) drug resistant MV4-11 cells (AID 1963824); further: nearly all actives have a fitted effect of over 35% in size
Procedure, shortened: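 SYK inhibitor-resistant MV4-11 AML cells, 500 per well, added to predispensed compounds and incubated 72 hr at 37 C, 5% CO2. Viability measured by CellTiter-Glo luminescence after 10 min at room temperature.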

[2] = Quantitative highthroughput screen to assess conditional lethalithy of NOMO1 cells grown in RPMI1640 with untreated serum (RPMI+s) (AID 1963876); further: nearly all actives have a fitted effect of over 35% in size;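 on Viability: 100% = DMSO wells and 0% = empty wells without cells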
Procedure, shortened: (§1)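 Each medium arm—HPLM with 10% dialyzed FBS, or RPMI1640 with 5 mM glucose and 10% untreated or dialyzed FBS—was screened against an 11-point, 3-fold compound titration for 48 h at 37 °C, with CellTiter-Glo luminescence as endpoint.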

[3] = Quantitative highthroughput screen to assess conditional lethalithy of NOMO1 cells grown in RPMI1640 with dialyzed fetal bovine serum (RPMI+ds) (AID 1963877); further: nearly all actives have a fitted effect of over 30% in size;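 on Viability: series mostly up to about 46 µM; 100% = DMSO control wells and 0% = empty wells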
Procedure, shortened: as §1

[4] = Quantitative highthroughput screen to assess conditional lethalithy of NOMO1 cells grown in Human Plasma-Like Medium with dialyzed fetal bovine serum (HPLM+ds) (AID 1963878); further: nearly all actives have a fitted effect of over 35% in size;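 on Viability: 100% = DMSO wells and 0% = empty wells on each plate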
Procedure, shortened: as §1

[5] = Quantitative highthroughput screen to assess conditional lethalithy of P12 Ichikawa cells grown in Human Plasma-Like Medium with dialyzed fetal bovine serum (HPLM+ds) (AID 1963879); conditions: Potency: viability; further: nearly all actives have a fitted effect of over 35% in size; on Viability: series mostly up to about 46 µM
Procedure, shortened: as §1

[6] = Quantitative highthroughput screen to assess conditional lethalithy of P12 Ichikawa cells grown in RPMI1640 with dialyzed fetal bovine serum (RPMI+ds) (AID 1963880); conditions: Potency: P12-Ichikawa viability; further: nearly all actives have a fitted effect of over 35% in size;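 on Viability: 100% = DMSO wells and 0% = empty wells on each plate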
Procedure, shortened: as §1

[7] = Quantitative highthroughput screen to assess conditional lethalithy of P12 Ichikawa cells grown in RPMI1640 with untreated serum (RPMI+s) (AID 1963881); conditions: Potency: viability; further: nearly all actives have a fitted effect of over 35% in size;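 on Viability: series mostly up to about 46 µM; 100% = DMSO wells and 0% = empty wells without cells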
Procedure, shortened: as §1

[8] = Quantitative highthroughput screen to assess conditional lethalithy of SEM cells grown in Human Plasma-Like Medium with dialyzed fetal bovine serum (HPLM+ds) (AID 1963882); further: nearly all actives have a fitted effect of over 35% in size; on Viability: series mostly up to about 46 µM
Procedure, shortened: as §1

[9] = Quantitative highthroughput screen to assess conditional lethalithy of SEM cells grown in RPMI1640 with unreated serum (RPMI+s) (AID 1963883); further: nearly all actives have a fitted effect of over 35% in size;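 on Viability: 100% = DMSO wells and 0% = empty wells without cells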
Procedure, shortened: as §1

[10] = Quantitative highthroughput screen to assess conditional lethalithy of SEM cells grown in RPMI1640 with dialyzed fetal bovine serum (RPMI+ds) (AID 1963884); further: nearly all actives have a fitted effect of over 35% in size;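 on Viability: series mostly up to about 46 µM; 100% = DMSO control wells and 0% = empty wells without cells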
Procedure, shortened: as §1

[11] = Cellular viability qHTS for adrenocortical cancer (ACC) cell line NCI-H295R (AID 1963990); further: nearly all actives have a fitted effect of over 60% in size
Procedure, shortened: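 Adrenocortical carcinoma cells, suspended at 300 000 cells/mL in serum-free DMEM plus ITS, rested overnight before pin transfer of compound. After two days' incubation, ATP-dependent luminescence was recorded and curve-fitted.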

[12] = Cellular viability qHTS for adrenocortical cancer (ACC) cell line SW-13 (AID 1963989); conditions: SW-13 ACC cells viability, CellTiter-Glo, 48 h; activity (max response): hits give low values; further: nearly all actives have a fitted effect of over 65% in size;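 on activity (max response): cells grown in serum-free medium with ITS supplement; on the % scale 0 is the no-effect control and ±100 the full control effect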
Procedure, shortened: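 IC50 and maximal-response values come from four-parameter logistic fits of titration data. SW-13 cells in serum-free medium received compounds (up to 46 uM final) for 48 h before CellTiter-Glo luminescence.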
Potency means the concentration at half of the fitted maximal effect.

O=c1cc(-c2ccc(O)c(O)c2)oc2cc(O)cc(O)c12
active: Potency [1] 7.42 µM
inactive: Potency [2] | Potency [3] | Potency [4] | Potency [5] | Potency [6] | Potency [7] | Potency [8] | Potency [9] | Potency [10] | Potency [11]

O=C(Nc1cccc(Br)c1)c1cccc(S(=O)(=O)N2CCCCCC2)c1
inactive: Potency [2] | Potency [3] | Potency [4] | Potency [5]
active: Potency [1] 5.25 µM

O=C(O)c1cc(=O)[nH]c(=O)[nH]1
inactive: Potency [1] | Potency [2] | Potency [3] | Potency [4] | Potency [5] | Potency [6] | Potency [7] | Potency [8] | Potency [9] | Potency [10] | activity (max response) [12] -4.98% | Potency [11]

COC1CC/C=C(\C)C(=O)Nc2cc(O)cc(c2)CC(C)CC(OC)C(O)C(C)/C=C(\C)C1OC(N)=O (stereo not given)
active: Potency [1] 0.632 µM

CO[C@H]1C[C@@H]2CC[C@@H](C)[C@@](O)(O2)C(=O)C(=O)N2CCCC[C@@H]2C(=O)O[C@H]([C@@H](C)C[C@@H]2CC[C@H](O)[C@H](OC)C2)CC(=O)[C@H](C)C=C(C)[C@@H](O)[C@@H](OC)C(=O)[C@H](C)C[C@H](C)C=CC=CC=C1C
inactive: Potency [2] | Potency [3] | Potency [4]
active: Potency [1] 10.5 µM

O=C(O)CCc1ccc(NCc2cccc(Oc3ccccc3)c2)cc1
active: Potency [1] 16.4 µM
inactive: Potency [2] | Potency [3] | Potency [4] | Potency [5] | Potency [6] | Potency [7] | Potency [9] | activity (max response) [12] -8.89% | Potency [11]

Nc1ccccc1NC(=O)c1ccc(CNc2nccc(-c3cccnc3)n2)cc1
active: Potency [1] 0.231 µM | Potency [2] 2.64 µM | Potency [3] 2.35 µM | Potency [4] 2.35 µM | Potency [5] 2.09 µM | Potency [7] 2.09 µM | Potency [8] 0.743 µM | Potency [9] 0.833 µM | Potency [10] 0.662 µM | Potency [12] 3.98 µM | Potency [11] 0.355 µM

NNC(=O)c1ccncc1
inactive: Potency [1] | Potency [2] | Potency [3] | Potency [4] | Potency [8] | Potency [9] | activity (max response) [12] 13.1% and -0.369% | Potency [11]
active: Potency [5] 16.6 µM

COc1cc(OC)c(NC(=O)Nc2cc(C)on2)cc1Cl
active: Potency [1] 6.61 µM
inactive: Potency [2] | Potency [3] | Potency [4] | Potency [5] | Potency [7] | Potency [9] | activity (max response) [12] -19.6% | Potency [11]

C=Cc1c(C)c2cc3nc(cc4[nH]c(cc5nc(cc1[nH]2)C(C)=C5CCC(=O)O)c(CCC(=O)OC)c4C)[C@@]1(C)C3=CC=C(C(=O)OC)[C@H]1C(=O)OC
active: Potency [1] 7.42 µM | Potency [2] 14.8 µM | Potency [3] 13.2 µM | Potency [4] 14.8 µM
inactive: Potency [5] | Potency [6] | Potency [8] | Potency [9] | Potency [10]

COc1ccc(-c2cc(=O)c3c(O)cc(O)cc3o2)cc1O
inactive: Potency [2] | Potency [3] | Potency [4] | Potency [5] | Potency [6] | Potency [7] | activity (max response) [12] -29.6% | Potency [11]
active: Potency [1] 10.5 µM

Nc1ccn([C@@H]2C(F)=C(CO)[C@@H](O)[C@H]2O)c(=O)n1
active: Potency [1] 1.03 µM | Potency [2] 5.24 µM | Potency [3] 2.95 µM | Potency [4] 2.63 µM | Potency [5] 1.66 µM | Potency [6] 6.6 µM | Potency [10] 1.48 µM

O=C(Nc1cc(Cl)cc2c1[nH]c1cnccc12)c1cccnc1
active: Potency [1] 3.55 µM
inactive: Potency [2] | Potency [3] | Potency [4] | Potency [5] | Potency [6] | Potency [7] | Potency [8] | activity (max response) [12] 7.23% | Potency [11]

COc1cc(C(C)C)c(Oc2cnc(NC(CO)CO)nc2N)cc1I
inactive: Potency [2] | Potency [3] | Potency [4] | Potency [5] | Potency [6] | Potency [8] | activity (max response) [12] -4% | Potency [11]
active: Potency [1] 14.8 µM

COc1ccc(-c2ccc3c(N4CCOCC4)nc(N4C[C@@H](C)O[C@@H](C)C4)nc3n2)cc1CO
active: Potency [1] 1.32 µM | Potency [2] 2.96 µM | Potency [3] 4.69 µM | Potency [4] 1.32 µM | Potency [7] 1.05 µM | Potency [8] 1.48 µM | Potency [9] 1.87 µM | Potency [10] 2.64 µM | Potency [11] 0.631 µM

Cc1c2oc3c(C)ccc(C(=O)NC4C(=O)NC(C(C)C)C(=O)N5CCCC5C(=O)N(C)CC(=O)N(C)C(C(C)C)C(=O)OC4C)c3nc-2c(C(=O)NC2C(=O)NC(C(C)C)C(=O)N3CCCC3C(=O)N(C)CC(=O)N(C)C(C(C)C)C(=O)OC2C)c(N)c1=O (stereo not given) (I: TVP[Sar][NMeV] / II: TVP[Sar][NMeV]; ester I:1-I:C, II:1-II:C; linker I:N-II:N via Actinocin(9to1); configuration not given here)
inactive: Potency [2] | Potency [3] | Potency [4] | Potency [5] | Potency [6] | Potency [7] | Potency [9] | Potency [10]
active: Potency [1] 0.001 µM | Potency [11] 0.802 µM

Cc1ccccc1C(C(=O)NC1CCCCC1)N(C(=O)CNc1ccc(C#N)cc1)c1cccc(F)c1 (stereo not given)
inactive: Potency [1] | Potency [2] | Potency [3] | Potency [4] | Potency [5] | Potency [8] | Potency [9] | activity (max response) [12] -0.757% | Potency [11]

Cc1c(NC(=O)c2ccc(C(C)(C)C)cc2)cccc1-c1cn(C)c(=O)c(Nc2ccc(C(=O)N3CCOCC3)cc2)n1
inactive: Potency [2] | Potency [3] | Potency [4] | Potency [5] | Potency [7] | Potency [8] | Potency [9] | Potency [10] | activity (max response) [12] -3.65% | Potency [11]
active: Potency [1] 11.4 µM and 16.6 µM
